Data published in PubChem BioAssay (EPA / NIEHS).
Where “and” joins values, the source holds several entries; their conditions need not be identical. Equal values may be shown once. Inconclusive results are not listed. More than one record can exist for a structure, and the calls need not agree. Calls of active or inactive are those of the source. How the source made its calls: active means hit-call score of the fitted dose curve at least 0.9, where 1 is the maximum; inconclusive means response in the unintended direction; inactive means score below 0.9.

Experiment: Tanguay_ZF_120hpf_BRAI_legacy: (Legacy) Oregon State University Tanguay Lab 120 Hour Post-fertilization zebrafish Assay for Brain Malformation (AID 2283641)
Procedure: Tanguay_ZF_120hpf_legacy is a whole embryo, multiplexed endpoint assay using zebrafish larvae exposed for 120 hours post fertilization on a 96-well plate.Tanguay_ZF_120hpf_BRAI_legacy is one of one assay component(s) measured or calculated from the Tanguay_ZF_120hpf_legacy assay. It is designed to make measurements of zebrafish development as detected with brightfield microscopy of developing zebrafish embryos.Data from the assay component Tanguay_ZF_120hpf_BRAI_legacy was analyzed into 1 assay endpoints. This assay endpoint, Tanguay_ZF_120hpf_BRAI_legacy, was analyzed in the positive analysis fitting direction relative to DMSO as the negative control and baseline of activity. Using a type of morphology reporter, gain-of-signal activity can be used to understand changes in developmentals as they relate to the whole embryo. To generalize the intended target to other relatable targets, this assay endpoint is annotated to the zebrafish development intended target family, where the subfamily is brain morphogenesis.
Zebrafish husbandry: Tropical 5D wild-type adult zebrafish were housed in at an approximate density of 1000 per 100 gallon tank at the Sinnhuber Aquatic Research Laboratory, Oregon State University, Corvallis, OR. Each tank was kept at standard laboratory conditions of 28C on a 14-h light/10-h dark photoperiod in fish water consisting of reverse osmosis water supplemented with a commercially available salt (Instant Ocean). Spawning funnels were placed into the tanks the night prior, and embryos were collected and staged. […] Ten microliters of each row of dilution plate 2 was added to 2 exposure plates. The final DMSO concentration used was 0.64% (vol/vol). Thirty-two embryos were also exposed to 5uM trimethyltin chloride (positive control). Plates were sealed to prevent evaporation and foil covered to reduce light exposure and kept in a 28C incubator. Embryos were statically exposed until 120 hpf. At 24 hpf, embryos were assessed for photomotor response using a custom photomotor response analysis tool (PRAT) and for developmental toxicity endpoints (MO24: mortality at 24 hpf, DP: developmental progression, SM: spontaneous movement, and NC: notochord distortion). At 120 hpf, locomotor activity was measured using Viewpoint Zebralab and assessed for 18 endpoints. Zebrafish acquisition and analysis program (ZAAP), a custom program designed to inventory, acquire, and manage zebrafish data, was used to collect developmental endpoints as either present or absent (i.e., binary responses were recorded). If mortality occurred for an embryo (at either 24 or 120 hpf), the non-mortality endpoints were not measured.

SMILES	outcome	AC50
CC1(C)C(C=C(Cl)Cl)C1C(=O)OC(C#N)c1ccc(F)c(Oc2ccccc2)c1 (stereo not given)	inactive	
CC1(c2ccc(Oc3ccccc3)cc2)OC(=O)N(Nc2ccccc2)C1=O (stereo not given)	inactive	
O=C(O)C(F)(F)C(F)(F)C(F)(F)C(F)(F)C(F)(F)C(F)(F)C(F)(F)F	inactive	
COP(=S)(OC)Oc1ccc(SC)c(C)c1	inactive	
CC(C)OC(=O)Nc1cccc(Cl)c1		39.5 µM (active)
CCc1ccc(C(=O)NN(C(=O)c2cc(C)cc(C)c2)C(C)(C)C)cc1	inactive	
ClC1C(Cl)C(Cl)C(Cl)C(Cl)C1Cl (stereo not given)	inactive	
CCCN(CCOc1c(Cl)cc(Cl)cc1Cl)C(=O)n1ccnc1	inactive	
CNC(=O)Oc1cccc(N=CN(C)C)c1	inactive	
CNC(=O)/C=C(\C)OP(=O)(OC)OC	inactive	
CC[C@H](C)[C@H]1O[C@]2(C=C[C@@H]1C)C[C@@H]1C[C@@H](C/C=C(\C)[C@@H](O[C@H]3C[C@H](OC)[C@@H](O[C@H]4C[C@H](OC)[C@@H](O)[C@H](C)O4)[C@H](C)O3)[C@@H](C)/C=C/C=C3\CO[C@@H]4[C@H](O)C(C)=C[C@@H](C(=O)O1)[C@]34O)O2 (tested in a mixture with another compound)		15.6 µM (active)
CNC(=O)Oc1ccccc1OC(C)C	inactive	
OCCOc1ccccc1	inactive	
COP(=S)(OC)Oc1ccc([N+](=O)[O-])cc1	inactive	
CN1CSC(=S)N(C)C1	inactive	
Oc1ccc(Cl)cc1Cc1ccccc1	inactive	
Clc1ccccc1-c1nnc(-c2ccccc2Cl)nn1	inactive	
O=S(=O)(O)C(F)(F)C(F)(F)C(F)(F)C(F)(F)C(F)(F)C(F)(F)C(F)(F)C(F)(F)F	inactive	34.2 µM (active)
CCN(CC)C(=O)SCc1ccc(Cl)cc1	inactive	
C[C@H]1[C@H](c2ccc(Cl)cc2)SC(=O)N1C(=O)NC1CCCCC1	inactive	

SMILES	outcome	AC50
CCOCN(C(=O)CCl)c1c(C)cccc1CC	inactive	
O=S1OCC2C(CO1)C1(Cl)C(Cl)=C(Cl)C2(Cl)C1(Cl)Cl (stereo not given)	inactive	
N#Cc1c(Cl)c(Cl)c(Cl)c(C#N)c1Cl	inactive	
Oc1cc(Cl)ccc1Oc1ccc(Cl)cc1Cl	inactive	
COc1nn(CSP(=S)(OC)OC)c(=O)s1	inactive	
COP(=O)(OC)OC=C(Cl)Cl	inactive	
CCC(C)(NC(=O)c1cc(Cl)c(C)c(Cl)c1)C(=O)CCl (stereo not given)	inactive	
O=[N+]([O-])/N=C1\NCCN1Cc1ccc(Cl)nc1	inactive	
CCOC1Oc2ccc(OS(C)(=O)=O)cc2C1(C)C (stereo not given)	inactive	
O=[N+]([O-])c1c(Cl)c(Cl)c(Cl)c(Cl)c1Cl	inactive	
O=C(Nc1ccccc1)Nc1cnns1	inactive	
O=C(O)CCCOc1ccc(Cl)cc1Cl	inactive	
CC(C)(C)C(O)C(Oc1ccc(Cl)cc1)n1cncn1 (stereo not given)		49.8 µM (active) and 33.6 µM (active) and 48.3 µM (active)
O=C(O)COc1ccc(Cl)cc1Cl	inactive	
C#CCN1C(=O)COc2cc(F)c(N3C(=O)C4=C(CCCC4)C3=O)cc21	inactive	
O=C1c2ccccc2C(=O)N1SC(Cl)(Cl)Cl	inactive	
N#CN	inactive	
CC(C)(C)C(O)/C(=C\c1ccc(Cl)cc1Cl)n1cncn1 (stereo not given)		8.24 µM (active)
Cc1[nH]c(=O)n(C(C)(C)C)c(=O)c1Cl	inactive	
